Experimental data: the supplement of paper PMC10849652
About 7,900 targets were measured; listed, in parts, are those with a hit and a random draw of the rest. About 0.6% of all pairs of compound and target were hits.

Assays:
Experiment in all cases: log2 fold change, soluble protein after heating vs DMSO (PISA); higher = thermal stabilisation; K562 cells, 10 uM, 30 min; active = over 0.2 and 3.5 SD of the protein, either way, in both replicates (recomputed)
[1] = compound: C1=CC=C(C=C1)[C@H](COC2=CC3=C(C=C2)NC(=O)N3)NC(=O)C4=CC=CN(C4=O)CC5=CC(=C(C=C5)F)F
Method in brief: (§1)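 K562 cells at 2×10^6 cells/mL were treated with 10 μM compound for 30 min. Aliquots were heated for 3 min across 48°C-58°C, pooled, and extracted in PBS with 0.5% NP-40 at 4°C; soluble protein was the supernatant after 21,000xg for 90 min. Soluble protein was quantified by TMTpro 16plex LC-MS/MS with channel sums equalised, and reported as log2 fold change in thermal stability against DMSO controls, with values from duplicates.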

[2] = compound: CC1=C(SC2=C1C(=N[C@H](C3=NN=C(N32)C)CC(=O)N)C4=CC=C(C=C4)Cl)C
Method in brief: as §1

[3] = compound: CC1=C2C(=CC=C1)N=C(N(C2=O)C3=CC=CC=C3C)CN4C=NC5=C(N=CN=C54)N
Method in brief: as §1

[4] = compound: Cc1sc2c(c1C)C(c1ccc(Cl)cc1)=N[C@@H](CC(=O)OC(C)(C)C)c1nnc(C)n1-2
Method in brief: as §1

[5] = compound: c1ccc([C@@H]2C[C@H]2NC2CCNCC2)cc1
Method in brief: as §1

Measured: log2 fold change

ZNF277 (UniProt Q9NRM2)
Sequence of UniProt Q9NRM2 (Q9NRM2 whole entry, looked up): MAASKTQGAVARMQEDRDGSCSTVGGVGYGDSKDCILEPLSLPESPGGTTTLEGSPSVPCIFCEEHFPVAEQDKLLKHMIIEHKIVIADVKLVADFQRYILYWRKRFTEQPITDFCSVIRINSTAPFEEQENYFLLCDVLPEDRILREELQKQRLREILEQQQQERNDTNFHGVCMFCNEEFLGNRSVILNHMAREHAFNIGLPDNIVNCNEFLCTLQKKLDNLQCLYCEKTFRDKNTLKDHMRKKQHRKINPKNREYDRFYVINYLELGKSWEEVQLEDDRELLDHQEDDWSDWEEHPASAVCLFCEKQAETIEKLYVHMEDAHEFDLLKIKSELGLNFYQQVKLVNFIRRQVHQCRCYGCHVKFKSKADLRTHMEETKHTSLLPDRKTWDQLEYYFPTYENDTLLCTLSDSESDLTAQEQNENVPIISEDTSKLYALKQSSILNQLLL
inactive: [1] -0.134 | [2] 0.028 | [3] -0.007 | [4] 0.286 | [5] 0

ZBTB17 isoform 2 (UniProt Q13105)
inactive: [1] -0.08 | [4] -0.019

ZDHHC17 (UniProt Q8IUH5)
Sequence of UniProt Q8IUH5 (Q8IUH5 whole entry, looked up): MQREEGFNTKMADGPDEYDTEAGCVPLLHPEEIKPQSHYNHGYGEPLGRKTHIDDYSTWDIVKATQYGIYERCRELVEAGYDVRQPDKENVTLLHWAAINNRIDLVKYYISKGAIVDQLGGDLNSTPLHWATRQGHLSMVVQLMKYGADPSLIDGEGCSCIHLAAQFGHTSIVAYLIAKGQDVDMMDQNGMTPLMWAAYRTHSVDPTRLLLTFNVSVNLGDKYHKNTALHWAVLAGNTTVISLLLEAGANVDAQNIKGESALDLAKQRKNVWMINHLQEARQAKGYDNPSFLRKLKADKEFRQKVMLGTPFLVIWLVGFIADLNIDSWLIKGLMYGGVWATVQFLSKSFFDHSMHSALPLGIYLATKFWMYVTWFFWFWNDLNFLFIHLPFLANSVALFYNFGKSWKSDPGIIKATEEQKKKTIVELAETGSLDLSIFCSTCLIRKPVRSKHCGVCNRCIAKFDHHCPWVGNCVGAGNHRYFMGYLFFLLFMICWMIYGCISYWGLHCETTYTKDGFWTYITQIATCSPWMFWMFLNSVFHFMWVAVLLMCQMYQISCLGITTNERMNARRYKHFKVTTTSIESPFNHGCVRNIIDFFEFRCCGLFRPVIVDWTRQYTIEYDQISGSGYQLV
inactive: [1] 0.014 | [2] 0.062 | [3] -0.082 | [4] -0.039 | [5] -0.011

ZFP91 (UniProt Q96JP5)
Sequence of UniProt Q96JP5 (Q96JP5 whole entry, looked up): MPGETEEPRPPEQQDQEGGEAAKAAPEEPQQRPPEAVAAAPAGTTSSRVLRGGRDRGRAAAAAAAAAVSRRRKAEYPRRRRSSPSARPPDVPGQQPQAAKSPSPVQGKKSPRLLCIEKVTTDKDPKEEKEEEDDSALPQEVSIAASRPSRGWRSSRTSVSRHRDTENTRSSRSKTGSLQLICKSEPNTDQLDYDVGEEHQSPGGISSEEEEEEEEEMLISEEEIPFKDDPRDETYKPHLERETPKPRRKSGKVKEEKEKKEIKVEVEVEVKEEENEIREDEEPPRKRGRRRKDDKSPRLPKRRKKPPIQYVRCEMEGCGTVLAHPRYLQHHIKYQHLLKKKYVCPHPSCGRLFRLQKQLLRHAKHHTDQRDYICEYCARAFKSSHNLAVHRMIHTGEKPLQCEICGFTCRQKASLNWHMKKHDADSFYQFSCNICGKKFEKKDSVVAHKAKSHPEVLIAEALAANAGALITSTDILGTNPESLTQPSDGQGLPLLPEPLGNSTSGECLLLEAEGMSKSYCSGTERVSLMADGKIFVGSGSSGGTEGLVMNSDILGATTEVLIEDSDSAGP
inactive: [1] -0.038 | [2] -0.221 | [3] -0.052 | [4] 0.096 | [5] 0.03

YIPF5 isoform 3 (UniProt Q969M3)
Sequence of UniProt Q969M3 (Q969M3 whole entry, looked up): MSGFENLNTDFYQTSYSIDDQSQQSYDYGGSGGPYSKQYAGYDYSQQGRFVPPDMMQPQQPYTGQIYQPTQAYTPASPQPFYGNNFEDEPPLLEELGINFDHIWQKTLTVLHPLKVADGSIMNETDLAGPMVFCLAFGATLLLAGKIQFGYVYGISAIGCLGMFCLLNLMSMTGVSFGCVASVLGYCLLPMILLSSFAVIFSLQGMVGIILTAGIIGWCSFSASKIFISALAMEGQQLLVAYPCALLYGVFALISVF
inactive: [1] 0 | [2] 0.025 | [3] 0.018 | [4] 0.002 | [5] 0.08

ZADH2 (UniProt Q8N4Q0)
Sequence of UniProt Q8N4Q0 (Q8N4Q0 whole entry, looked up): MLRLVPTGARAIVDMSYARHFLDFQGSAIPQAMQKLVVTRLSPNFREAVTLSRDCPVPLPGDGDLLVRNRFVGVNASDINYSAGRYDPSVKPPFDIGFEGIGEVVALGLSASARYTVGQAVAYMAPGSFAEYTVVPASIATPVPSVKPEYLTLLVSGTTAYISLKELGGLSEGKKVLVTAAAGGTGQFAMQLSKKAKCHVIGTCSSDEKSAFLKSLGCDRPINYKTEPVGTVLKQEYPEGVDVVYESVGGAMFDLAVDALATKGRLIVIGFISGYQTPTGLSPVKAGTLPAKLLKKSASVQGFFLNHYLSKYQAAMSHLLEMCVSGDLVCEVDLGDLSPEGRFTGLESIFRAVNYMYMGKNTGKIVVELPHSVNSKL
inactive: [1] 0.012 | [2] -0.039 | [3] -0.076 | [4] -0.026 | [5] 0.008

YWHAB (UniProt P31946)
Sequence of UniProt P31946 (P31946 whole entry, looked up): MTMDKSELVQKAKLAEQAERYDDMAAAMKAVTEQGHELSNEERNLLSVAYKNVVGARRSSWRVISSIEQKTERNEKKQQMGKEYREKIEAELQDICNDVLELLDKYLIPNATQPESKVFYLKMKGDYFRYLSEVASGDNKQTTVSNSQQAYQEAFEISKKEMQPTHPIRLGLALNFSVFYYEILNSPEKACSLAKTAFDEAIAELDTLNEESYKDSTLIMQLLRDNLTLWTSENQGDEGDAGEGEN
inactive: [1] -0.024 | [2] 0.024 | [3] -0.01 | [4] -0.004 | [5] -0.03

ZMAT2 (UniProt Q96NC0)
Sequence of UniProt Q96NC0 (Q96NC0 whole entry, looked up): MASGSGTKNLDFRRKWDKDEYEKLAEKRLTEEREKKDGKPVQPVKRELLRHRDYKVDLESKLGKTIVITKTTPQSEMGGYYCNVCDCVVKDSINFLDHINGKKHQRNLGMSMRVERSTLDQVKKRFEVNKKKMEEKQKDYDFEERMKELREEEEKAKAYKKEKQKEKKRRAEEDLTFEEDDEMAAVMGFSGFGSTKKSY
inactive: [1] 0.029 | [2] -0.025 | [3] -0.009 | [4] -0.042 | [5] -0.016

ZCCHC17 (UniProt Q9NP64)
Sequence of UniProt Q9NP64 (Q9NP64 whole entry, looked up): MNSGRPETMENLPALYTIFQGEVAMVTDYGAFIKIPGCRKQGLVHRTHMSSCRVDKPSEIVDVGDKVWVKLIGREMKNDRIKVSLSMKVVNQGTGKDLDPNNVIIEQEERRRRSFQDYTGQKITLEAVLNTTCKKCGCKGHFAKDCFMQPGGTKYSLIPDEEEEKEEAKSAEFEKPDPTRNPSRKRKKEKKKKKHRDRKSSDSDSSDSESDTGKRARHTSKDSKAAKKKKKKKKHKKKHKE
inactive: [3] -0.124

YAE1 (UniProt Q9NRH1)
Sequence of UniProt Q9NRH1 (Q9NRH1 whole entry, looked up): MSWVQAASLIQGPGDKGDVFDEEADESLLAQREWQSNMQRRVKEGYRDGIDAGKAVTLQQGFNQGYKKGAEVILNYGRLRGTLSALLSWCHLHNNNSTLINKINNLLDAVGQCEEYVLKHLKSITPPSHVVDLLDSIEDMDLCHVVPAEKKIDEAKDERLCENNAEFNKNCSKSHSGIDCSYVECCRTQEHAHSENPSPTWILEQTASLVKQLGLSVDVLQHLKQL
inactive: [1] -0.021 | [2] -0.111 | [3] 0.016 | [4] -0.014 | [5] 0.095

ZNF609 (UniProt O15014)
Sequence of UniProt O15014 (O15014 whole entry, looked up): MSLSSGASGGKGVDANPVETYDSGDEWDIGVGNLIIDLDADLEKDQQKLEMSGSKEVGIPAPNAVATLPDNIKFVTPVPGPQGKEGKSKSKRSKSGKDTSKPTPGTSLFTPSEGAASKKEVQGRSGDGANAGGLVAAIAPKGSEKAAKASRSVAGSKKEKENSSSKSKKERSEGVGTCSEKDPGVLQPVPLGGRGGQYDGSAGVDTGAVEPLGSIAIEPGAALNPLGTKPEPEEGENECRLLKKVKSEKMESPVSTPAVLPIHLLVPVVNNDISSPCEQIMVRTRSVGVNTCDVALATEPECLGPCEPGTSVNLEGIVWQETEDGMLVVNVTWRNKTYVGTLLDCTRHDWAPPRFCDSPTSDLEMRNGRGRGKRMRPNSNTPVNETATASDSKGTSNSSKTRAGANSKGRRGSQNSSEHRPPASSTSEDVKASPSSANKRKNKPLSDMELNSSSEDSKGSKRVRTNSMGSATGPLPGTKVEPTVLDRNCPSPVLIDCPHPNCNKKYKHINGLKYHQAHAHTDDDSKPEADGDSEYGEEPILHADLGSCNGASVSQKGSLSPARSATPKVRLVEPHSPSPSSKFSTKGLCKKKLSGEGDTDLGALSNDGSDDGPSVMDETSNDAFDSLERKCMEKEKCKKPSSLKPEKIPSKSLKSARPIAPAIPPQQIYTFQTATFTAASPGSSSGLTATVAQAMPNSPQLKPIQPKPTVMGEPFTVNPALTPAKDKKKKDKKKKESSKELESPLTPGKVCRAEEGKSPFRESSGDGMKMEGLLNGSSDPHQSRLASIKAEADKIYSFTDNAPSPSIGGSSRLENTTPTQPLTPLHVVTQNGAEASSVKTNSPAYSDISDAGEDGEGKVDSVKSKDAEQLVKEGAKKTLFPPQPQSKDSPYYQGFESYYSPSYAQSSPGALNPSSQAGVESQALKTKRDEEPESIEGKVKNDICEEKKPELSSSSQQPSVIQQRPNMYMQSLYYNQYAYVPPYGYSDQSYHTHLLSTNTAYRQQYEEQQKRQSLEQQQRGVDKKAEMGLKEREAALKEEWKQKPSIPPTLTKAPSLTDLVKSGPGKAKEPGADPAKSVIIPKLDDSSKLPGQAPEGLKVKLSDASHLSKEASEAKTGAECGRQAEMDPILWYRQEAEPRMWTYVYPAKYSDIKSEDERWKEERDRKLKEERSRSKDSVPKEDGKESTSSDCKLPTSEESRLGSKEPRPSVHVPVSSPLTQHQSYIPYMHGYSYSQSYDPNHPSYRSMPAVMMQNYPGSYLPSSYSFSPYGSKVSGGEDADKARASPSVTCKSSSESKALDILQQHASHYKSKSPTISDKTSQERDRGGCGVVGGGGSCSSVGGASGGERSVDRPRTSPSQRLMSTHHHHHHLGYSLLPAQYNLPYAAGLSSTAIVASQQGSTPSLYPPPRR
inactive: [1] 0.035 | [2] -0.008 | [3] 0.148 | [4] 0.14 | [5] 0.073
